Compound activity: PubChem, The Scripps Research Institute Molecular Screening Center
Hits are enriched below; roughly 5.7% of the tested compounds scored in any of these assays.
DAX1 inh-1 = blocks DAX1 repression of SF-1 activated StAR promoter; inhibition, % at 6.8 µM; AID 652010; HEK293T StAR-luciferase reporter, SF-1/DAX-1 repression relief; 370,000 tested, 1.1% active;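 active = inhibition above the mean over all tested compounds plus 3 SD, cut at about 3.6% in these data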;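 note: 0% = DAX-1 cells with DMSO and 100% = cells lacking DAX-1 with DMSO; higher inhibition means more luminescence from relief of DAX-1 repression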
ssDAF-12 act = activators of S. stercoralis DAF-12 nuclear receptor; HEK293 ssDAF-12/GRIP1 lit1-tk-luc reporter, luminescence; % of 3 µM dafachronic acid response; activation, % at 6.8 µM; 370,000 tested, 1% active; AID 652126;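 active = activation above the mean over all tested compounds plus 3 SD, cut at about 0.9% in these data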;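 note: 0% = DMSO-only wells and 100% = 3 µM delta7-dafachronic acid wells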
AHR act = activators of human aryl hydrocarbon receptor; P35869; AHR-responsive luciferase reporter cells, luminescence; activation, % at 5 µM; 320,000 tested, 2.5% active; in the data active = activation above about 47%;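 note: 0% = vehicle wells and 100% = reference agonist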
DAX1 inh-2 = NR0B1 (DAX1) inhibition. P51843. HEK293 Gal4-DAX1 luciferase reporter, luminescence. 340,000 tested, 0.99% active. inhibition, % at 6.75 µM. AID 504766;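 active = inhibition above the mean over all tested compounds plus 3 SD, cut at about 4.2% in these data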;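 note: 0% = DAX1-transfected cells with DMSO and 100% = empty-vector control cells with DMSO; inhibition shows as a rise in luminescence from relieved DAX1 repression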
hgDAF12 agonist = activates the H. glycines DAF-12 receptor ligand-binding domain; HEK293 GAL4-hgDAF12 UAS-luciferase reporter, agonist luminescence; normalized to butyrate control; 370,000 tested, 1.8% active; AID 687014; activation, % at 6.8 µM;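 active = activation above a cutoff set at the mean of all screened compounds plus 3 SD, cut at about 10% in these data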;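 note: 0% = DMSO wells and 100% = sodium butyrate wells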
hcDAF-12 act = activates DAF-12 receptor from parasite H. contortus; activation, % at 6.8 µM; 370,000 tested, 1.4% active; HEK293 hcDAF-12 lit1-tk-luc reporter, luminescence; 0% DMSO, 100% Δ7-dafachronic acid;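 active = activation above the mean of all tested compounds plus 3 SD, cut at about 5.5% in these data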;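 note: 100% = response to 3 µM Δ7-dafachronic acid high control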
LXRb hcDAF ctr = counter-screen for hcDAF-12 agonists: agonists of human LXR-beta. shares compounds with hcDAF-12 act. HEK293 Gal4-LXR tk-luc reporter, luminescence, 24 h; normalized: DMSO 0%, positive control 100%. activation, % at 6.8 µM. 3,400 tested, under 10 active;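 active = mean percent activation of the reporter above a cutoff set as the average over tested compounds plus their standard deviation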
Target sequence (P55055 whole entry, looked up, the tested form may be a part): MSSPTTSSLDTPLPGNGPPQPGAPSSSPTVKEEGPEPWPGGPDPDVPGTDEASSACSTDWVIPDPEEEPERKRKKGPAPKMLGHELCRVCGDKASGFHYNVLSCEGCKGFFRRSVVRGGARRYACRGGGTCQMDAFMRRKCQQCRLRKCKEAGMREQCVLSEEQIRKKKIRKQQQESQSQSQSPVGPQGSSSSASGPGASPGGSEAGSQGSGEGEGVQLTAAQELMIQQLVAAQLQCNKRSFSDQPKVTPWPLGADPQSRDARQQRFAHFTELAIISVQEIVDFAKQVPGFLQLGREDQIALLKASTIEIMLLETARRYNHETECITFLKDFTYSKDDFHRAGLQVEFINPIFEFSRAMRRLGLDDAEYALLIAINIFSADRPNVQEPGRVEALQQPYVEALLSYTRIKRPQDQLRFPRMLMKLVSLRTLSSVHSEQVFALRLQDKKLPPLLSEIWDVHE
hcDAF12 ag = hcDAF-12 agonism, confirmation assay. activation, % at 6.8 µM. HEK293 hcDAF-12 lit1-tk-luc reporter, luminescence; % of Δ7-dafachronic acid response. shares compounds with hcDAF-12 act. 3,400 tested, 61% active;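 active = mean activation across triplicate tests above the threshold derived from the earlier primary screen, cut at about 5.5% in these data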;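 note: 0% = DMSO only wells and 100% = 3 µM Δ7-dafachronic acid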
hgDAF12 conf = hgDAF-12 agonism, confirmation assay; activation, % at 6.8 µM; HEK293 GAL4-hgDAF12 luciferase reporter, agonist mode; percent of butyrate response; shares compounds with hgDAF12 agonist; 3,300 tested, 80% active; AID 743050;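 active = mean activation over triplicate wells above the hit cutoff derived from the earlier primary screen, cut at about 11% in these data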;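 note: 0% = DMSO low control and 100% = 2 mM sodium butyrate high control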
LXR ag 2 = counter-screen for DAF-12 agonists: agonists of human LXR-beta; 3,300 tested, under 10 active; activation, % at 6.8 µM; HEK293 Gal4-LXR luciferase reporter, 24 h; shares compounds with hgDAF12 agonist;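 active = mean activation of the triplicate above a set limit carried over from the primary screen, none filed active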
Starred values were filed as active, the others as inactive.

Screening Cc1cc(SCC(=O)c2ccc(Cl)cc2)nc(=O)[nH]1 returned DAX1 inh-1 3, ssDAF-12 act 1.3*, AHR act -4, DAX1 inh-2 1, hgDAF12 agonist 15*, hcDAF-12 act 6.8*, LXRb hcDAF ctr 2, hcDAF12 ag 5.8*, hgDAF12 conf 15* and LXR ag 2 1.
`CC/C(=N\NC(=O)c1cc(C)oc1C)c1ccc(OC(F)F)cc1` gave DAX1 inh-1 2, ssDAF-12 act -1, DAX1 inh-2 2, hgDAF12 agonist 5 and hcDAF-12 act 1.
`Cc1ccc(NC(=O)c2ccc3c(c2)OCO3)cc1Cl` gave DAX1 inh-1 3, ssDAF-12 act 1.7*, AHR act 13, DAX1 inh-2 4.7*, hgDAF12 agonist 17*, hcDAF-12 act 8.0*, LXRb hcDAF ctr 1, hcDAF12 ag 5, hgDAF12 conf 18* and LXR ag 2 1.
For Cc1cccc(NC(=O)CCCc2ccccc2)c1C the results were DAX1 inh-1 0, ssDAF-12 act -1, AHR act 3, DAX1 inh-2 3, hgDAF12 agonist -1 and hcDAF-12 act -1.
CCN(CC)c1ccc(/C=C/C(=O)C2C(=O)C=C(C)OC2=O)cc1 (configuration not stated) was read as DAX1 inh-1 2, ssDAF-12 act 0, AHR act 27, DAX1 inh-2 0, hgDAF12 agonist 19*, hcDAF-12 act 7.7*, LXRb hcDAF ctr 0, hcDAF12 ag 4, hgDAF12 conf 8 and LXR ag 2 0.
`Nc1ccc(-c2nc3ccc(N)cc3s2)cc1` gave DAX1 inh-1 1, ssDAF-12 act 1.1*, AHR act -6, DAX1 inh-2 -1, hgDAF12 agonist 19*, hcDAF-12 act 7.5*, LXRb hcDAF ctr 1, hcDAF12 ag 8.3*, hgDAF12 conf 16* and LXR ag 2 1.
COc1ccc2cc(C(N)=O)c(=Nc3ccccc3)oc2c1 was read as DAX1 inh-1 4.3*, ssDAF-12 act 0, AHR act 24, DAX1 inh-2 2, hgDAF12 agonist 14*, hcDAF-12 act 14*, LXRb hcDAF ctr 1, hcDAF12 ag 2, hgDAF12 conf 13* and LXR ag 2 1.
COc1ccccc1NC(=O)CC1SC(=N)N(c2ccccc2)C1=O (configuration not stated) was read as DAX1 inh-1 0, ssDAF-12 act -2, AHR act -1, DAX1 inh-2 1, hgDAF12 agonist 0 and hcDAF-12 act 2.
Cc1nn(-c2nc3ccccc3s2)c(N)c1-c1ccccc1 was read as DAX1 inh-1 4.5*, ssDAF-12 act 0, AHR act 42, DAX1 inh-2 4, hgDAF12 agonist 19*, hcDAF-12 act 15*, LXRb hcDAF ctr 1, hcDAF12 ag 5, hgDAF12 conf 18* and LXR ag 2 1.
Screening COc1ccc(/C(=N/Nc2ncnc3ccccc23)C(=O)O)cc1 returned DAX1 inh-1 2, ssDAF-12 act 1.8*, AHR act 73*, DAX1 inh-2 1, hgDAF12 agonist 16*, hcDAF-12 act 11*, LXRb hcDAF ctr 0, hcDAF12 ag 7.5*, hgDAF12 conf 16* and LXR ag 2 1.
For Cc1ccc(S(=O)(=O)/N=C(/NC(=S)Nc2ccccc2)c2ccccc2)cc1 the results were DAX1 inh-1 3, ssDAF-12 act 2.6*, AHR act 9, DAX1 inh-2 4, hgDAF12 agonist 28*, hcDAF-12 act 14*, LXRb hcDAF ctr 1, hcDAF12 ag 5, hgDAF12 conf 20* and LXR ag 2 1.
Cc1cc(C(=O)N2CCc3ccccc32)n(-c2ccccc2)n1 was read as DAX1 inh-1 1, ssDAF-12 act -1, AHR act 8, DAX1 inh-2 2, hgDAF12 agonist 1 and hcDAF-12 act 1.
For CC(=O)Nc1c2c(nn1-c1ccccc1)CS(=O)C2 (configuration not stated) the results were DAX1 inh-1 0, ssDAF-12 act -1, AHR act 2, DAX1 inh-2 1, hgDAF12 agonist 2 and hcDAF-12 act 1.
Screening COc1cccc(N(C(=O)c2nc3nccc(C)n3n2)c2nc3ccccc3s2)c1 returned DAX1 inh-1 4.0*, ssDAF-12 act 1.1*, AHR act 30, DAX1 inh-2 1, hgDAF12 agonist 20*, hcDAF-12 act 8.4*, LXRb hcDAF ctr 1, hcDAF12 ag 5, hgDAF12 conf 16* and LXR ag 2 1.
For COc1ccc(Cl)cc1C(=O)Nc1ccncc1 the results were DAX1 inh-1 0, ssDAF-12 act -1, AHR act -2, DAX1 inh-2 -2, hgDAF12 agonist 3 and hcDAF-12 act -2.
For CCOc1ccc(NC(=O)Cn2nc(C(N)=O)c3ccccc3c2=O)cc1S(=O)(=O)N1CCCC1 the results were DAX1 inh-1 -1, ssDAF-12 act -1, AHR act 4, DAX1 inh-2 -1, hgDAF12 agonist 2 and hcDAF-12 act 0.
Screening C(=C\n1nnc2ccccc21)/c1ccccn1 returned DAX1 inh-1 3, ssDAF-12 act 1.2*, AHR act 44, DAX1 inh-2 1, hgDAF12 agonist 19*, hcDAF-12 act 8.4*, LXRb hcDAF ctr 2, hcDAF12 ag 7.5*, hgDAF12 conf 24* and LXR ag 2 1.
`O=C(Nc1nc2ccccc2[nH]1)c1cccc(F)c1` gave DAX1 inh-1 2, ssDAF-12 act 2.3*, AHR act 47, DAX1 inh-2 0, hgDAF12 agonist 17*, hcDAF-12 act 13*, LXRb hcDAF ctr 2, hcDAF12 ag 12*, hgDAF12 conf 18* and LXR ag 2 1.
CCNC(=O)c1sc(=S)n(-c2ccc(C)cc2)c1N was read as DAX1 inh-1 -1, ssDAF-12 act -2, AHR act 0, DAX1 inh-2 2, hgDAF12 agonist 0 and hcDAF-12 act -2.
Screening Cc1ccc(Nc2nc(-c3ccncc3)cs2)cc1 returned DAX1 inh-1 4.2*, ssDAF-12 act 2.4*, DAX1 inh-2 1, hgDAF12 agonist 16*, hcDAF-12 act 8.9*, LXRb hcDAF ctr 1, hcDAF12 ag 7.2*, hgDAF12 conf 19* and LXR ag 2 1.
